Bioassay records as filed in PubChem.
Hits are enriched below; roughly 7.5% of the tested compounds scored in any of these assays.
NPC1 promoter act = qHTS Assay for NPC1 Promoter Activators. AID 485313, 2010. Potency, µM (top dose mostly 9.22 µM), for inactives: top-dose activation, most hits filed as activators. 2.4% of 320,000 active. Huh7 NPC1 promoter luciferase reporter, 24 h; note: % of control where 0% means no effect; nearly all actives have a fitted effect of over 60% in size
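Huh7 reporter cells (NPC1 promoter driving luciferase) are dosed with compound for 24 h at 37 °C, 5% CO2; luciferase detection reagent is then added and luminescence measured after 10 min at ambient temperature.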
Rab9 promoter act = qHTS Assay for Rab9 Promoter Activators. Huh7 Rab9 promoter-luciferase reporter, luminescence, 24 h. Potency, µM (doses to about 9.22 µM), inactives show at the highest dose activation, negative = inhibition, usual class: activators. 2.8% of 320,000 active; note: % of control where 0% means no effect; nearly all actives have a fitted effect of over 60% in size
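Stable Rab9-luc Huh7, 1500 cells/well, 2 h settle; cmpd in DMSO, 24 h, 37 °C/5% CO2; luciferase reagent 10 min RT; luminescence.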
ELG1 genotoxic = qHTS screen for small molecules that induce genotoxicity in human embryonic kidney (HEK293T) cells expressing luciferase-tagged ELG1; HEK293T ELG1-luciferase reporter, luminescence, 16 h; Potency, µM (highest dose often 46 µM), for inactives: top-dose activity change, positive = activation, usual class: activators; 1.3% of 330,000 active; AID 504466, 2011; note: % of control where 0% means no effect; nearly all actives have a fitted effect of over 60% in size
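Genotoxicity was scored as increased ELG1-luciferase reporter signal, measured by ONE-Glo luminescence (30 min, room temperature). Compound or vehicle exposure of the HEK293T reporter cells lasted 16 hr at 37°C.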
SMN2 splice enh = qHTS Assay for Enhancers of SMN2 Splice Variant Expression; HEK293 SMN2-luciferase splicing reporter, luminescence, 30-36 h; Potency, µM (top dose mostly 46.1 µM), for inactives: top-dose activity change, positive = activation, most hits filed as activators; 2.8% of 210,000 active; AID 1458, 2008; note: % of control where 0% means no effect; nearly all actives have a fitted effect of over 55% in size
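HEK293 cells carry an SMN2 […]–luciferase reporter in which exon 7 inclusion puts luciferase in frame. Cells were plated 10-12 h before compound addition, then incubated 30-36 h at 37C. ONE-Glo luminescence was read; sodium butyrate at 4.5 mM final served as control.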
Luc counter = Counterscreen for Luciferase (Kinase-Glo TM) Inhibition | Luciferin 4-monooxygenase (Photuris pensylvanica), Q27757 | Kinase-Glo luciferase, ATP luminescence, 8 min | Potency, µM (highest dose often 38.3 µM), inactives show at the highest dose activity change, negative = inhibition, hits mostly inhibitors | 0.28% of 200,000 active | AID 1379, 2008; note: % is set by controls: 0 for no effect and ±100 for the full control effect; nearly all actives have a fitted effect of over 60% in size
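Compound is pinned into ATP-containing buffer (10 uM ATP, imidazole pH 7.2, 7 mM MgCl2). Kinase-Glo luciferase reagent is then added. Light output is recorded following an 8-min room-temperature incubation.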
FLuc modulator = qHTS profiling assay for firefly luciferase inhibitor/activator using purifed enzyme and Km concentrations of substrates (counterscreen for miR-21 project) | Luciferin 4-monooxygenase (Photinus pyralis), P08659 | 6.9% of 360,000 active | Potency, µM (top dose mostly 57.5 µM), inactives show at the top dose activity change, negative = inhibition, usual class: inhibitors | purified FLuc, Km substrates, luminescence inhibition;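 note: plate controls were vehicle for no effect and reference inhibitor for full effect; nearly all actives have a fitted effect of over 55% in size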
Target sequence (P08659 whole entry, looked up): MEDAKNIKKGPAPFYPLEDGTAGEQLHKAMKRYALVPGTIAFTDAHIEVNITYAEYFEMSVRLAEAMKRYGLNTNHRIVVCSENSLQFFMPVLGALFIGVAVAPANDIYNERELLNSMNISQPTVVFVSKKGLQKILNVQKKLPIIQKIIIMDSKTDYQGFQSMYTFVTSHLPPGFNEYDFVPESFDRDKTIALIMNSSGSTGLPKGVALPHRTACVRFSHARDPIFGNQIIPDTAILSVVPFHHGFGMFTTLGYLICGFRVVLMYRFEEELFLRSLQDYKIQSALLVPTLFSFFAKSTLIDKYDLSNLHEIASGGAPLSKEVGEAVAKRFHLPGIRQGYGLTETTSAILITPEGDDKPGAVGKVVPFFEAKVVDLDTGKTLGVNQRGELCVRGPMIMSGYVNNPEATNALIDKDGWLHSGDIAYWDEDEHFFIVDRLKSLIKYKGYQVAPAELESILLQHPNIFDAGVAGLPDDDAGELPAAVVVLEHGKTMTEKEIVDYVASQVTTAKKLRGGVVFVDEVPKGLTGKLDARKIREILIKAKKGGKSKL
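Purified P. pyralis luciferase, 10 nM final, with Km-level 10 uM D-luciferin and 10 uM ATP in 50 mM Tris acetate pH 7.5, 10 mM Mg acetate, 0.01% Tween-20, 0.05% BSA; 6-point qHTS titration about 60 µM downward; luminescence read.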
Active calls of the source: *; ? = inconclusive; · = no result shown; [ ] = another dose, or the depositor's remark. Calls come from the whole dose curve; as a rule, active = well fitted curve in the direction sought with a large enough effect; inconclusive = small, poorly fitted or top-dose-only effect, or another doubt; inactive = no such curve, though single readings can be large; an effect the other way counts as inactive or inconclusive. Potency is the fitted concentration of half-maximal effect.

SMILES	NPC1 promoter act	Rab9 promoter act	ELG1 genotoxic	SMN2 splice enh	Luc counter	FLuc modulator
CCCC(=O)N/N=C1\CS(=O)(=O)N(C)c2ccsc21	7.2%	0.2%	0.7%	-13.4%	3.9%	-0.1%
O=C(NCc1ccc(F)cc1)c1c(O)nc2ccccn2c1=O	·	·	·	10.5%	·	3.3%
COC(=O)c1ccccc1NC(=O)NN1CCN(C)CC1	2.0%	5.2%	-5.2%	·	·	-1.9%
CCOC(=O)c1cc2c(=O)c3ccccc3oc2nc1C	22.2%	?	9.2µM*	·	·	6.01µM*
CC(=O)Cc1nsc(NC(=O)c2cc(-c3ccccc3Cl)oc2C)n1	1.6%	-11.0%	3.0%	-5.5%	-2.8%	?
Cc1ccc(NCc2ccccc2)cc1	-1.1%	-3.4%	-3.9%	1.7%	-0.1%	?
Cc1cc2nc(-c3ccc(SCC(=O)N4CCc5ccccc54)nc3)[nH]c2cc1C	1.12µM*	0.501µM*	?	2.51µM*	-26.5%	0.135µM*
CCn1c(-c2ccc(N(C)C)cc2)nc2ccccc21	?	?	1.6%	12.6µM*	-10.8%	0.849µM*
Cc1nc2cc(-c3ccc(Cl)cc3)nn2c(C)c1CCC(=O)NC(C)c1ccc2c(c1)OCCO2 (stereo not drawn)	5.3%	-2.9%	-8.5%	-72.8%	0.2%	15.1µM*
COc1ccc(CN(C(=O)c2cc3ccccc3oc2=O)C2CCCCC2)cc1OC	20.0%	17.3%	2.4%	25.2%	-4.6%	26.9µM*
CCOc1ccc(NC(=O)Cc2ccccc2)c([N+](=O)[O-])c1	1.6%	10.2%	6.6%	0.7%	-0.8%	-17.7%
Cc1oc2c(c(C)cc3oc(=O)c(CC(=O)NCCc4ccccc4)c(C)c32)c1C	·	·	·	5.5%	·	-6.2%
Nc1ccc(C(=O)OCCc2ccccc2)cc1	3.55µM*	3.16µM*	?	·	·	0.601µM*
CC(C)CCNC(=O)c1cccc(-n2cnc3cccnc32)c1	·	·	·	·	·	-3.6%
O=C(CCN1CCOCC1)NC1CCCN(Cc2ccccc2F)C1 (stereo not drawn)	0.8%	1.3%	-3.1%	·	·	7.6%
Cc1cccn2cc(-c3c[nH]c4ccccc34)nc12	?	?	?	12.6µM*	1.7%	19µM*
CC(C)(C)S(=O)(=O)c1cnc(-c2ccccn2)nc1N	1.9%	23.6%	1.6%	·	·	-13.3%
CCN1CCN(Cc2ccc(NC(=O)c3ccc(C)c(NC(=O)c4ccc5n[nH]nc5c4)c3)cc2C(F)(F)F)CC1	-2.0%	1.0%	-0.8%	·	·	19µM*
COc1ccc(/C=C/C(=O)O)cc1S(=O)(=O)N1CCc2ccccc2C1	0.9%	3.2%	-3.0%	-4.8%	2.4%	-6.5%
COc1cccc(NC(=O)C(=O)NCCC2CCCCN2S(=O)(=O)c2cccs2)c1 (stereo not drawn)	11.3%	29.4%	1.0%	·	·	10.7µM*
CC(C)n1c(-c2ccc(N(C)C)cc2)nc2ccccc21	1.1%	?	18.2%	10.0%	-9.7%	7.57µM*
N=c1oc2ccc(Cl)cc2cc1C(=O)Nc1ccc(F)cc1	3.55µM*	3.55µM*	?	·	·	?
COc1cc(OC)cc(C(=O)Nc2ccc(CN3CCCCC3)cc2)c1	-1.5%	-1.4%	4.7%	4.9%	0.8%	-10.6%
COc1ccccc1CNC(=O)CSc1nc(C)cs1	-0.6%	-3.4%	0.7%	1.8%	2.0%	2.5%
CC1=NN(c2ccccc2)C(=O)C1C(=O)C(=O)Nc1ccc(F)cc1 (stereo not drawn)	?	3.16µM*	?	·	·	9.53µM*
SMILES	NPC1 promoter act	Rab9 promoter act	ELG1 genotoxic	SMN2 splice enh	Luc counter	FLuc modulator
CC(C)N(C)CCOC(=O)C1COc2ccccc2O1 (stereo not drawn)	-0.7%	-3.9%	0.6%	·	·	4.4%
COC(=O)C(Cc1ccc(OC(=O)c2ccc(C)cc2)cc1)N1Cc2ccccc2C1=O (stereo not drawn)	?	?	9.0%	15.8µM*	-0.7%	?
Oc1ccc(/C=N/Nc2cccc3cccnc23)c(O)c1	9.4%	3.16µM*	6.51µM*	12.6µM*	-11.5%	4.78µM*
c1ccc2[nH]c(CSc3nc4ccccc4s3)nc2c1	29.0%	22.5%	8.4%	-31.0%	-2.6%	15.1µM*
O=C(Nc1ccccc1C(=O)Nc1nncs1)c1ccccc1	-3.0%	-2.1%	-8.5%	·	·	21.3µM*
O=C(OCc1ccccc1)c1ccc(-c2nnn(Cc3ccccc3F)n2)cc1	·	·	·	3.8%	·	-5.2%
CC(C)(C)c1ccc(C(=O)Nc2ncn[nH]2)cc1	2.24µM*	2.51µM*	?	10µM*	-17.1%	9.53µM*
CCOc1ccc(N=C(C)C2=C(O)c3ccccc3C2=O)cc1	0.794µM*	1.26µM*	?	·	·	1.35µM*
CC(OC(=O)c1cccc(-n2cnnn2)c1)c1nc2ccccc2c(=O)[nH]1 (stereo not drawn)	1.0%	-4.1%	-0.7%	·	·	7.7%
CC(=O)c1sc(NC(=O)c2ccc(F)c(S(=O)(=O)N3CCOCC3)c2)nc1C	-1.1%	0.2%	0.0%	·	·	19µM*
CCOC(=O)c1sc(NC(=O)c2cccc(S(=O)(=O)N(CC)CC)c2)cc1C	13.8%	2.5%	2.1%	-3.0%	-1.2%	?
CC1CC(C)CN(C(=O)c2ccc3c(c2)OCCO3)C1 (stereo not drawn)	-2.8%	0.7%	3.7%	·	·	1.8%
COc1ccc(-c2[nH]ncc2/C=N\NC(=O)c2ccc(C(C)(C)C)cc2)cc1OC	1.1%	3.8%	3.0%	?	-5.3%	1.35µM*
Nc1ccc(Nc2nc(-c3cc4ccccc4oc3=O)cs2)cc1	?	?	?	?	-0.9%	2.39µM*
CC1CCN(c2nc3ccc(C(=O)NCc4ccccc4)cc3s2)CC1	·	·	·	-23.6%	·	12µM*
Cc1cccc(C=Nc2ccc3c(c2)oc2ccccc23)c1O	26.3%	3.98µM*	15.6%	10µM*	-1.7%	?
COc1ccc(NC(=O)CSc2ncc3c(n2)-c2ccccc2N(Cc2ccc(C)cc2)S3(=O)=O)cc1Cl	·	·	·	7.9%	·	-5.6%
O=C(CNC(=O)c1cccs1)NCC(=O)OCC(=O)c1ccccc1	-2.7%	6.5%	-2.3%	·	·	0.1%
CCOc1ccc(NC(=O)Cn2nc(SC)c(S(=O)(=O)c3ccccc3)c2N)cc1	·	·	·	·	·	-3.2%
O=C(NCCNC(=O)c1ccc(-c2ccc(Cl)c(Cl)c2)o1)c1cnccn1	8.1%	2.0%	-4.4%	·	·	15.1µM*
Cc1ccc(C(=O)O)cc1NC(=O)c1nsc2ccccc12	·	·	·	18.0%	·	?
COc1ccc(OC)c(Nc2ncnc3c2cnn3-c2cccc(C)c2)c1	-25.7%	-10.2%	0.1%	?	-1.3%	-17.9%
O=C(N/N=C1\CCc2ccccc21)c1ccc(O)cc1	2.82µM*	2.82µM*	4.61µM*	17.8µM*	-27.1%	7.57µM*
O=C(Nc1nc(-c2nc3ccccc3s2)cs1)C1CC1	1.41µM*	0.708µM*	2.59µM*	7.08µM*	-2.8%	3.01µM*
CCN(CC)S(=O)(=O)c1nnc(NC(=O)COc2ccc(Cl)cc2)s1	·	·	·	·	·	2.39µM*
